13 compounds from PubChem BioAssay (EPA / NIEHS) can be followed below.

Several values for one entry are separate records, joined by “and”; a condition that tells them apart may be missing. Equal values may be shown once. Activity calls are given as the source filed them. The calls were made as follows: active = hit-call score of the fitted dose curve at least 0.9, where 1 is the maximum; inactive = score below 0.9.

Read-out in the assay: Plasminogen activator inhibitor-1 (PAI1), SERPINE1 (gene 5054)
As to the kind of experiment: BSK_MyoF_PAI1: BioMAP Diversity Plus: MyoF Assay for Plasminogen activator inhibitor-1 (PAI1) Biomarker Activity (AID 2284256). Conditions: primary human lung fibroblasts. Here is the method: BSK_MyoF is a cell-based, multiplexed-readout assay that uses lung fibroblasts, […], with measurements taken at 24 hours after chemical dosing in a microplate: 96-well plate.BSK_MyoF_PAI1 is an assay component measured in the BSK_MyoF assay. It measures PAI-1 antibody related to regulation of gene expression using ELISA technology.Data from the assay component BSK_MyoF_PAI1 was analyzed at the endpoint, BSK_MyoF_PAI1, in the positive analysis fitting direction relative to DMSO as the negative control and baseline of activity. Using a type of binding reporter, gain or loss-of-signal activity can be used to understand protein changes. To generalize the intended target to other relatable targets, this assay endpoint is annotated to the 'cytokine' intended target family, where the subfamily is 'plasmogen activator inhibitor'.
The levels of cell surface (or secreted, indicated by the prefix "s") biomarker endpoints were measured by ELISA. Overt cytotoxicity to cells in confluent adherent cultures (all systems other than the BT system) was assessed by measuring total protein levels using sulforhodamine B (SRB) staining in parallel cultures at the time of biomarker measurements, indicated as SRB endpoints. For proliferation assays for adherent cell types, individual cell types are cultured at sub-confluence and relative cell numbers quantified by SRB staining at time points optimized for each system (48 h: 3C and CASM3C systems; 72 h: BT and HDF3CGF systems; 96 h: SAg system). SRB was performed by staining cells with 0.1% SRB after fixation with 10% TCA and reading wells at 560 nm.Viability and proliferation of PBMC (T cells) was quantified by Alamar Blue reduction for the SAg and BT systems. For PBMC viability (referred to as PBMC Cytotoxicity within the assay endpoint names), cells were plated (75,000/well in a 96-well plate) and then chemical samples added for 1 h before addition of activators, SEB and TSST-1 (20 ng/mL final concentration each). Cells were incubated for 90 h. Then, Alamar Blue (20 uL/well) (Invitrogen, Cat DAL1100) was added for 6 h, and the plates were read with a fluorescence microplate reader at 546/580 nm (excitation/emission). For PBMC proliferation, cells were plated and activated as above but incubated for only 16 h prior to addition of Alamar Blue. Plates were read after 6 h.
Consider `Cc1cccc(O)c1C`, for which the outcome was inactive. Same read-out and setting: for `C[Si](C)(C)C(F)(F)C(F)(F)C(F)(F)F` the value was “inactive”; for `FC(F)C(F)(F)COCC1CO1` (stereo not drawn), “inactive”; for `FC(F)=C(F)C(F)(F)C(F)(F)C(F)(F)C(F)(F)C(F)(F)C(F)(F)F`, “inactive”. With `S=P(N1CC1)(N1CC1)N1CC1`, the result was inactive. Still for that read-out and setting: as for `NCC(F)(F)C(F)(F)C(F)(F)C(F)(F)F`, the entry is “inactive”. The AC50 is the concentration giving half of the maximal activity seen. `FC(F)(F)C(F)(F)C(F)(F)C(F)(F)C(F)(F)C(F)(F)I`: the AC50 was 38.6 µM (active) and 22.2 µM (active). As to `FC(F)(F)COC(OCC(F)(F)F)OCC(F)(F)F`, the outcome was inactive. Still for that read-out and setting: for `OCc1c[nH]c2ccccc12` the value was “inactive”; for `OC(O)(C(F)C(O)(O)C(F)(F)F)C(F)(F)F`, “inactive”; for `OCCC(F)(F)C(F)(F)C(F)(F)C(F)(F)F`, “inactive”. For the compound `O=S(=O)(O)CCC(F)(F)C(F)(F)C(F)(F)C(F)(F)C(F)(F)C(F)(F)F`, the outcome was inactive. In the case of `O=C(Cl)C(F)(F)C(F)(F)C(F)(F)C(=O)Cl`, the outcome was inactive.
